Results on 19 sequences are retold here after PMC11006913.

Where a chain is given by its changes, count along the chain named.

What all share (experiment): PBM; 200 nM protein, PBS
Holding throughout (conditions): dsDNA, one strand shown

Test [1] addresses PITX2 (Homo sapiens, UniProt Q99697 72-157).
Test [2] deals with T1, SIX6 (Homo sapiens, UniProt O95475 114-200, L143V).
T1 sequence: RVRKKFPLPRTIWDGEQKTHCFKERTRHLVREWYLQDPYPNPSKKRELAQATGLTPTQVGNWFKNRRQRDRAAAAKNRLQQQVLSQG

The target of test [3] is T2, SIX6 (Homo sapiens, UniProt O95475 114-200, H141N).
T2 sequence: T1 sequence with H28N, V30L

Test [4] has as its target T3, SIX6 (Homo sapiens, UniProt O95475 114-200, L143M).
T3 sequence: T1 sequence with V30M

Test [5] deals with T4, SIX6 (Homo sapiens, UniProt O95475 114-200, L143I).
T4 sequence: T1 sequence with V30I

The target of test [6] is T5, SIX6 (Homo sapiens, UniProt O95475 114-200, T165A).
T5 sequence: T1 sequence with V30L, T52A

The target in test [7] is T6, SIX6 (Homo sapiens, UniProt O95475 114-200).
T6 sequence: T1 sequence with V30L

In test [8] the target is T7, PAX4 (Homo sapiens, UniProt O43316 9-242).
T7 sequence: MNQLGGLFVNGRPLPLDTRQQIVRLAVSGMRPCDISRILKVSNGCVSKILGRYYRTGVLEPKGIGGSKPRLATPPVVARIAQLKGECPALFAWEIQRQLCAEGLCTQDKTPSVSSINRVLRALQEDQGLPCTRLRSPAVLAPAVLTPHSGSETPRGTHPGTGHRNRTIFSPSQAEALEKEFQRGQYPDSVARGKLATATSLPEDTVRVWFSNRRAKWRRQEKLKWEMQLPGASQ

Test [9] has as its target T8, PAX4 (Homo sapiens, UniProt O43316 9-242, R227W).
T8 sequence: T7 sequence with R219W

The target in test [10] is HOXA4 (Homo sapiens, UniProt Q00056 201-287, W262R).
Sequence of HOXA4 (Homo sapiens, UniProt Q00056 201-287, W262R) (Q00056 201-287 W262R): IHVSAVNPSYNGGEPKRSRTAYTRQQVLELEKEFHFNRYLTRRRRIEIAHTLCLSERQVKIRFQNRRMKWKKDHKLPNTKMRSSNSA
Test [11] concerns the target HOXA4 (Homo sapiens, UniProt Q00056 201-287, R217L).
For test [12], the target named is HOXA4 (Homo sapiens, UniProt Q00056 201-287).
Sequence of HOXA4 (Homo sapiens, UniProt Q00056 201-287) (Q00056 201-287): as the sequence (Q00056 201-287 W262R) above, with R62W counted along it
Test [13] deals with HOXA4 (Homo sapiens, UniProt Q00056 201-287, W262F).
Sequence of HOXA4 (Homo sapiens, UniProt Q00056 201-287, W262F) (Q00056 201-287 W262F): as the sequence (Q00056 201-287 W262R) above, with R62F counted along it
Test [14] has as its target HOXD13 (Homo sapiens, UniProt P35453 263-343).
The target of test [15] is HOXC10 (Homo sapiens, UniProt Q9NYD6 254-340).
Sequence of HOXC10 (Homo sapiens, UniProt Q9NYD6 254-340) (Q9NYD6 254-340): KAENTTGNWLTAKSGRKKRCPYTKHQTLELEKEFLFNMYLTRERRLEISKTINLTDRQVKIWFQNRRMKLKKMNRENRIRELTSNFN
The target in test [16] is HOXC10 (Homo sapiens, UniProt Q9NYD6 254-340, K271E).
Sequence of HOXC10 (Homo sapiens, UniProt Q9NYD6 254-340, K271E) (Q9NYD6 254-340 K271E): as the sequence (Q9NYD6 254-340) above, with K18E counted along it
Test [17] concerns the target HOXA7 (Homo sapiens, UniProt P31268 116-202).
Test [18] concerns the target HOXA7 (Homo sapiens, UniProt P31268 116-202, W177C).
Test [19] addresses HOXD13 (Homo sapiens, UniProt P35453 263-343, T313R).
The target in test [20] is HOXD13 (Homo sapiens, UniProt P35453 263-343, T313A).
Sequence of HOXD13 (Homo sapiens, UniProt P35453 263-343, T313A) (P35453 263-343 T313A): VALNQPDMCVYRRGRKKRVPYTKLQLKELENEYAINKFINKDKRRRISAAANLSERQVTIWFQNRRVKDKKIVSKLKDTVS

Sequence of HOXA7 (Homo sapiens, UniProt P31268 116-202) (P31268 116-202): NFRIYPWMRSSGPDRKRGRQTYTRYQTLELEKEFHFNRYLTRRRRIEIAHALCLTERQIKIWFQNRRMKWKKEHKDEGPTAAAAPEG
Sequence of HOXA7 (Homo sapiens, UniProt P31268 116-202, W177C) (P31268 116-202 W177C): as the sequence (P31268 116-202) above, with W62C counted along it
Sequence of HOXD13 (Homo sapiens, UniProt P35453 263-343, T313R) (P35453 263-343 T313R): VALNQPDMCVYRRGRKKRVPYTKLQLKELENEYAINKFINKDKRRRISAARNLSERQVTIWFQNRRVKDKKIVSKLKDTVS
Sequence of HOXD13 (Homo sapiens, UniProt P35453 263-343) (P35453 263-343): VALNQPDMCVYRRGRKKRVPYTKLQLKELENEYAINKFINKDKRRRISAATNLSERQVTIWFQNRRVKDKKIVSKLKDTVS
Sequence of HOXA4 (Homo sapiens, UniProt Q00056 201-287, R217L) (Q00056 201-287 R217L): as the sequence (Q00056 201-287 W262R) above, with R17L, R62W counted along it

With CACGCGTG, in test [1], the binding signal is 7.84 upbm affinity estimate (log intensity, higher = more binding, comparable within an allelic series).

In the case of CCCGGCGG, the binding signal was 8.98 upbm affinity estimate (log intensity, higher = more binding, comparable within an allelic series) in [2]; 9.13 upbm affinity estimate (log intensity, higher = more binding, comparable within an allelic series) in test [3]; 9.17 upbm affinity estimate (log intensity, higher = more binding, comparable within an allelic series) in test [4]; 9 upbm affinity estimate (log intensity, higher = more binding, comparable within an allelic series) in test [5]; 9.22 upbm affinity estimate (log intensity, higher = more binding, comparable within an allelic series) in test [6]; 9.12 upbm affinity estimate (log intensity, higher = more binding, comparable within an allelic series) in test [7].

Regarding ACCCGGGC, the binding signal in test [8] was 9.14 upbm affinity estimate (log intensity, higher = more binding, comparable within an allelic series); in test [9], 9.37 upbm affinity estimate (log intensity, higher = more binding, comparable within an allelic series).

Regarding CGGGCTCC, the binding signal in test [10] was 9.62 upbm affinity estimate (log intensity, higher = more binding, comparable within an allelic series); in test [8], 8.72 upbm affinity estimate (log intensity, higher = more binding, comparable within an allelic series); in [11], 9.45 upbm affinity estimate (log intensity, higher = more binding, comparable within an allelic series); in test [12], 9.29 upbm affinity estimate (log intensity, higher = more binding, comparable within an allelic series); in [9], 9.04 upbm affinity estimate (log intensity, higher = more binding, comparable within an allelic series); in [13] it was 9.68 upbm affinity estimate (log intensity, higher = more binding, comparable within an allelic series).

Regarding ACGGCTGG, the binding signal in [8] is 9.44 upbm affinity estimate (log intensity, higher = more binding, comparable within an allelic series); in test [9], 9.39 upbm affinity estimate (log intensity, higher = more binding, comparable within an allelic series).

As to AATAAGTG, the binding signal in test [14] was 10.6 upbm affinity estimate (log intensity, higher = more binding, comparable within an allelic series).

For ACCACTTA, the binding signal in test [15] was 10.9 upbm affinity estimate (log intensity, higher = more binding, comparable within an allelic series).

As to CGGTCCAA, the binding signal in [1] was 7.89 upbm affinity estimate (log intensity, higher = more binding, comparable within an allelic series).

For the sequence AATTAGCT, the binding signal in test [8] is 12.2 upbm affinity estimate (log intensity, higher = more binding, comparable within an allelic series); in [9], 10.9 upbm affinity estimate (log intensity, higher = more binding, comparable within an allelic series); in [13], 11.5 upbm affinity estimate (log intensity, higher = more binding, comparable within an allelic series).

Regarding CCGGAGCC, the binding signal in [10] was 9.74 upbm affinity estimate (log intensity, higher = more binding, comparable within an allelic series); in test [11], 9.76 upbm affinity estimate (log intensity, higher = more binding, comparable within an allelic series); in [12], 9.77 upbm affinity estimate (log intensity, higher = more binding, comparable within an allelic series); in [13], 9.84 upbm affinity estimate (log intensity, higher = more binding, comparable within an allelic series).

In the case of GTACTTAA, the binding signal in test [16] was 11.9 upbm affinity estimate (log intensity, higher = more binding, comparable within an allelic series).

In the case of CTAATTGC, the binding signal in [10] was 10.4 upbm affinity estimate (log intensity, higher = more binding, comparable within an allelic series); in test [17], 11.4 upbm affinity estimate (log intensity, higher = more binding, comparable within an allelic series); in test [11] it was 11.8 upbm affinity estimate (log intensity, higher = more binding, comparable within an allelic series); in test [12], 13.8 upbm affinity estimate (log intensity, higher = more binding, comparable within an allelic series); in test [18], 8.67 upbm affinity estimate (log intensity, higher = more binding, comparable within an allelic series); in test [13] it was 11.4 upbm affinity estimate (log intensity, higher = more binding, comparable within an allelic series).

In the case of CCTGGGCC, the binding signal is 10.1 upbm affinity estimate (log intensity, higher = more binding, comparable within an allelic series) in test [15] and 9.99 upbm affinity estimate (log intensity, higher = more binding, comparable within an allelic series) in test [16].

In the case of CCGACCTC, the binding signal was 9.52 upbm affinity estimate (log intensity, higher = more binding, comparable within an allelic series) in test [19]; 9.45 upbm affinity estimate (log intensity, higher = more binding, comparable within an allelic series) in test [14]; 9.44 upbm affinity estimate (log intensity, higher = more binding, comparable within an allelic series) in test [20].

As for CCGACGCC, the binding signal in [17] was 8.58 upbm affinity estimate (log intensity, higher = more binding, comparable within an allelic series); in test [18] it was 8.45 upbm affinity estimate (log intensity, higher = more binding, comparable within an allelic series).

Consider CGGTCGGC, for which the binding signal in [1] is 7.99 upbm affinity estimate (log intensity, higher = more binding, comparable within an allelic series).

In the case of ATAATGGG, the binding signal in test [17] was 11.2 upbm affinity estimate (log intensity, higher = more binding, comparable within an allelic series); in test [18], 8.88 upbm affinity estimate (log intensity, higher = more binding, comparable within an allelic series).

CCGGTGGC: the binding signal in test [19] was 9.44 upbm affinity estimate (log intensity, higher = more binding, comparable within an allelic series); in [14] it was 9.29 upbm affinity estimate (log intensity, higher = more binding, comparable within an allelic series); in test [20], 9.43 upbm affinity estimate (log intensity, higher = more binding, comparable within an allelic series).

Take CCAGCCAG: the binding signal in test [19] is 9.41 upbm affinity estimate (log intensity, higher = more binding, comparable within an allelic series); in test [14], 9.59 upbm affinity estimate (log intensity, higher = more binding, comparable within an allelic series); in [20] it was 9.56 upbm affinity estimate (log intensity, higher = more binding, comparable within an allelic series).
